Reference: the supplement of paper PMC6555819

What was measured:
Assay in all cases: PBM binding z-score (relative to random genomic background probes); higher = stronger binding; sequences stand for … in GC…GCGATTGACAGCGTAGAATGAAGG
[1] = tested on: FXR:RXRa (NR concentration 270 nM, RXRa partner concentration 90 nM)
In short: (§1)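 Custom Agilent 4×180K protein-binding microarrays carried double-stranded probes, each with a 34-nt variable region. These regions held direct-repeat seeds, single-nucleotide variants, half-site ablations and random human genomic background sequences. Ligand-free nuclear receptor dimers were incubated on the arrays for 1 h, antibodies against each partner (one per run) detected binding, and scanned fluorescence was regression-normalized. Binding z-scores take the random background probes as reference.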

[2] = tested on: LXRa:RXRa (NR concentration 270 nM, RXRa partner concentration 90 nM)
In short: as §1

[3] = tested on: LXRa homodimer (NR concentration 270 nM)
In short: as §1

[4] = tested on: LXRb:RXRa (NR concentration 270 nM, RXRa partner concentration 90 nM)
In short: as §1

[5] = tested on: LXRb homodimer (NR concentration 270 nM)
In short: as §1

[6] = tested on: PPARa:RXRa (NR concentration 270 nM, RXRa partner concentration 90 nM)
In short: as §1

[7] = tested on: PPARg:RXRa (NR concentration 180 nM, RXRa partner concentration 90 nM)
In short: as §1

[8] = tested on: PPARg:RXRa 270nM:90nM, anti-RXR (NR concentration 270 nM, RXRa partner concentration 90 nM)
In short: as §1

[9] = tested on: PPARg:RXRa 30nM:10nM, anti-RXR (NR concentration 30 nM, RXRa partner concentration 10 nM)
In short: as §1

[10] = tested on: PPARg:RXRa 90nM:30nM, anti-RXR (NR concentration 90 nM, RXRa partner concentration 30 nM)
In short: as §1

| Sequence | PBM binding z-score [1] | PBM binding z-score [2] | PBM binding z-score [3] | PBM binding z-score [4] | PBM binding z-score [5] | PBM binding z-score [6] | PBM binding z-score [7] | PBM binding z-score [8] | PBM binding z-score [9] | PBM binding z-score [10] |
| --- | --- | --- | --- | --- | --- | --- | --- | --- | --- | --- |
| GCATATATGTAATACAAGGTGAAAGTCCGATTGT | 0.416 | 0.403 | 0.269 | 0.457 | 0.00515 | 1.08 | 1.35 | 0.83 | 0.428 | 0.72 |
| TTACCCAGGTGAAAGGTCGTTGATGCACGCCTTG | 2.92 | 3.07 | 0.858 | 2.75 | -0.247 | 5.24 | 9.35 | 8.61 | 7.49 | 10.2 |
| CCGACTGGGACAAGGTTACCATAACGCACAGCCA | 0.29 | 0.604 | -0.141 | 0.507 | -0.706 | 1.49 | 1.92 | 2.18 | 0.494 | 1.59 |
| CCGACTGGGGCACAGGTTACCATACTCAGTACGA | 0.0382 | 0.072 | -0.0129 | 0.247 | -0.88 | 2.71 | 6.11 | 5.67 | 4.13 | 6.28 |
| TATACAGTGTCAAAGGCCAGAGTACGAATGTCGA | 0.666 | 0.861 | 0.197 | 0.608 | 0.893 | 2.18 | 3.95 | 4.17 | 2.41 | 3.86 |
| CGTCCAAGGTCAGAAAGGTCAGTGAATGCCGAGT | 5.85 | 5 | 3.05 | 4.56 | 0.524 | 4.94 | 3.36 | 4.31 | 0.967 | 2.8 |
| TTACCAAGGTGAAAGGTGGTTGATGCACGCCTTG | 0.879 | 0.449 | -0.508 | 0.171 | -0.366 | 2.81 | 4.38 | 5.35 | 3.06 | 4.85 |
| CCGACTGGTGCAAAGGTTACCATACTCAGTACGA | 0.595 | 1.59 | 0.244 | 1.89 | -0.483 | 3.86 | 6.69 | 6.67 | 4.73 | 6.75 |
| TCAGACAGGTGAAGGTAACTTAGGTACGCAGTCG | 1.16 | 2.01 | -0.079 | 1.41 | -0.0603 | 1.46 | 0.846 | 2.45 | 4.08 | 3.11 |
| ATATGTAGGTTGAGGGTCATTCAGGTTGGTTCGC | 3.26 | 3.21 | 1.56 | 3.31 | 1.32 | 4.86 | 7.99 | 7.58 | 6.69 | 7.97 |
| TAGCCTAGTTCATTGGGCCAGTATAGTACGCATC | -0.0548 | 0.147 | -0.141 | 0.139 | -0.687 | 0.81 | 0.461 | 0.538 | -0.446 | 0.253 |
| CCGACTGGGGCATAAGGTTACCGTAAGCCAGCCC | 0.834 | 0.933 | -0.596 | 0.83 | -1.46 | 2.03 | 2.33 | 3.5 | 1.26 | 3.13 |
| GATACAGGGTCAGCTAGAGGCCAGGGTATGGAAA | 4.42 | 2.81 | -0.258 | 2.46 | -0.476 | 4.43 | 3.61 | 3.44 | 0.426 | 2.14 |
| GCAGACAGGTGAAACGCATGTAACTCAGGGTGGC | -0.379 | -0.173 | -0.544 | -0.265 | -1.29 | 0.825 | 0.841 | -0.0772 | -0.653 | -0.344 |
| AATACAGGGTCACTAGGCCAGCGTAGGTACGAAT | 6.02 | 4.76 | 0.904 | 3.93 | 0.853 | 5.62 | 7.64 | 6.28 | 3.54 | 5.52 |
| CGAACGTGGGCATGAGTTGATAGCAAATGCCGAT | -0.892 | -0.876 | -1.04 | -0.998 | -1.27 | -1.82 | 0.51 | -0.55 | -0.697 | -0.428 |
| GATACAGGCTCAGCTAGAGGCCAGAGTATGGAAA | -0.845 | -1.13 | -0.652 | -1.25 | -1.62 | -1.21 | 0.137 | -0.746 | -0.505 | -0.667 |
| GCGACTGGGGCATCAGCAGGTTACCTTAACTTAA | -0.0462 | -0.17 | -0.509 | 0.761 | -0.96 | 1.16 | 0.496 | 0.878 | -0.313 | 0.578 |
| TTATATAGGTAAAGGTGAAAGTCGAACGATATGA | 1.14 | 1.34 | 0.121 | 1.2 | 0.294 | 4.2 | 6.76 | 6.26 | 4.77 | 6.33 |
| GTACCAAGGTGAATAGGTCGTCGATGAGTAGGCG | 0.785 | 0.833 | -0.158 | 0.527 | -0.663 | 2.45 | 1.5 | 1.81 | 0.196 | 1.18 |
| ACTAGCAGGCCAAGTTTGCGTCACTCAAACAAAG | -0.42 | -0.547 | -0.38 | -0.386 | -0.402 | -0.395 | -0.346 | -0.378 | -0.74 | -0.227 |
| TCTAGTTGGCCAAAGGTCACACACTCGAAATGCG | 5.4 | 5.41 | 3.89 | 5.44 | 1.17 | 6.16 | 11 | 9.37 | 11.1 | 11.3 |
| ATCTCTAGGTAACCAAGTTCAGTGAGTGCCGAAC | 0.417 | 0.863 | 0.949 | 0.855 | 0.746 | 1.04 | 0.34 | 0.67 | -0.0594 | 0.338 |
